In PubChem BioAssay (Tox21):
Results filed as inconclusive are left out. Activity calls are given as the source filed them. Unless noted, calls come from the whole dose curve; as a rule, active = well fitted curve in the direction sought with a large enough effect in the repeat runs; inconclusive = weak or mixed curves; inactive = no such curve, though single readings can be large; an effect the other way counts as inactive or inconclusive.

What was measured:
[1] = qHTS assay for small molecule agonists of the p53 signaling pathway (AID 651631; calls by dose curve; note: nearly all actives have a fitted effect of over 15% in size)
Summary of the method: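 Readout was fluorescence from the LiveBLAzer FRET substrate, applied for 2 h at room temperature after 16 h compound exposure at 37 °C. Cells were the p53RE-bla HCT-116 line, with beta-lactamase driven by p53 response elements.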

[2] = qHTS assay for small molecules that induce genotoxicity in human embryonic kidney cells expressing luciferase-tagged ATAD5 (AID 651632); note: nearly all actives have a fitted effect of over 15% in size
Summary of the method: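 Cells were seeded at 2,000 per well, dosed with compound, and incubated 16 hr at 37C in 5% CO2. Luciferase activity was then quantified after a 30 min room-temperature incubation with Amplite.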

[3] = qHTS assay for small molecule agonists of the p53 signaling pathway - cell viability (AID 651633; calls by dose curve; note: series mostly up to about 83 µM; nearly all actives have a fitted effect of over 30% in size)
Summary of the method: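 Viability counter-read: CellTiter-Glo luminescence (30 min, room temperature) in the same p53RE-bla plates. These plates had been exposed to compounds for 16 h at 37 C.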

[4] = qHTS assay for small molecules that induce genotoxicity in human embryonic kidney cells expressing luciferase-tagged ATAD5 - cell viability (AID 651634; calls by dose curve; note: nearly all actives have a fitted effect of over 25% in size)
Summary of the method: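 Cells (HEK293T, luciferase-tagged ATAD5) are seeded at 2,000 per well, dosed with compound or DMSO vehicle, and incubated 15.5 hr at 37C and 5% CO2. CellTiter-Fluor is added for 30 min before fluorescence is measured.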

[5] = qHTS assay for small molecule disruptors of the mitochondrial membrane potential - cell viability (AID 720634; calls by dose curve;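 note: human HepG2 liver cancer cells; series mostly up to about 83 µM; nearly all actives have a fitted effect of over 20% in size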)
Summary of the method: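 Cytotoxicity was measured by ATP quantitation in HepG2 wells that had first been treated with compound for 1 hr and stained with m-MPI dye; CellTiter-Glo incubation was 30 min at room temperature.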

[6] = qHTS assay for small molecule disruptors of the mitochondrial membrane potential (AID 720635)
Summary of the method: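 Mitochondrial membrane potential tracked with Mito-MPS dye, red aggregates (ex 540/em 590 nm) against green monomers (ex 490/em 535 nm). Compound treatment 1 hr at 37C, dye 30 min in HepG2.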

[7] = qHTS assay to test for compound auto fluorescence at 590 nm (red) in HepG2 cells (AID 720674)
Summary of the method: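 We screened compounds on adherent HepG2 cells, incubating them for an hour at 37 C in 5% CO2 before reading emission at 590 nm under 540 nm excitation; values reflect equivalence to Rose Bengal sodium fluorescence.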

[8] = qHTS assay to test for compound auto fluorescence at 535 nm (green) in HepG2 cells (AID 720675)
[9] = qHTS assay to test for compound auto fluorescence at 460 nm (blue) in HEK293 cells (AID 720678)
Summary of the method: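 After cell attachment (4-5 hr, 37C), compounds were pinned onto HEK293 monolayers in 10% dialyzed FBS medium. The blue channel (405/460 nm) was read following overnight culture. Equivalency was calculated against triamterene.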

[10] = qHTS assay to test for compound auto fluorescence at 590 nm (red) in HEK293 cells (AID 720679)
Summary of the method: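 Plates of HEK293 cells (10% dialyzed FBS) are treated with 23 nL compound or DMSO vehicle after a 4-5 hr attachment period, incubated overnight at 37C, and read for red fluorescence at 540/590nm.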

[11] = qHTS assay to test for compound auto fluorescence at 535 nm (green) in HEK293 cells (AID 720680)
[12] = qHTS assay to test for compound auto fluorescence at 535 nm (green) in HEK293 cell free culture (AID 720682)
Summary of the method: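 Compounds were pin-transferred into cell-free DMEM with 10% FBS, and green fluorescence was read at excitation 485 nm and emission 535 nm. Intensities were expressed as fluorescein-equivalent values.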

[13] = qHTS assay to test for compound auto fluorescence at 590 nm (red) in HEK293 cell free culture (AID 720683)
Summary of the method: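 Red-channel autofluorescence of compounds in culture medium (DMEM, 10% FBS), no cells, measured at 540/590 nm. Rose Bengal sodium is the reference fluorophore for equivalence.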

[14] = qHTS assay to test for compound auto fluorescence at 590 nm (red) in HepG2 cell free culture (AID 720684)
Summary of the method: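 No cells present: MEM + 10% FBS only. Compound pinned in, red label read (540/590 nm). Activity = fluorescence equivalent to Rose Bengal sodium.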

[15] = qHTS assay to test for compound auto fluorescence at 460 nm (blue) in HepG2 cell free culture (AID 720685)
Summary of the method: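 Cell-free plates of MEM plus 10% FBS received 23 nL compound or DMSO vehicle; blue-channel (405/460 nm) intensity scored against triamterene as reference fluorophore.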

[16] = qHTS assay to test for compound auto fluorescence at 460 nm (blue) in HepG2 cells (AID 720687)
Summary of the method: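 Blue-channel autofluorescence (Ex/Em 405/460 nm, triamterene-equivalent) was measured after 1 hr compound exposure at 37 C, 5% CO2. Cells were HepG2, plated overnight at 37 C in MEM plus 10% FBS.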

[17] = qHTS assay to test for compound auto fluorescence at 460 nm (blue) in HEK293 cell free culture (AID 720681)
Summary of the method: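 Blue fluorescence (Ex 405/Em 460 nm, triamterene-equivalent) was read immediately after pin transfer of compound or DMSO into medium (DMEM, 10% FBS) without cells.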

[18] = qHTS assay to test for compound auto fluorescence at 535 nm (green) in HepG2 cell free culture (AID 720686)
[19] = target: Glucocorticoid receptor (Homo sapiens) (UniProt P04150); assay: qHTS assay to identify small molecule antagonists of the glucocorticoid receptor (GR) signaling pathway (AID 720692; active = well fitted inhibition curve with a large enough effect in the signal ratio in the repeat runs, not every such curve was filed as active; the % refers to the signal ratio)
Sequence of Glucocorticoid receptor (Homo sapiens) (P04150 whole entry, looked up): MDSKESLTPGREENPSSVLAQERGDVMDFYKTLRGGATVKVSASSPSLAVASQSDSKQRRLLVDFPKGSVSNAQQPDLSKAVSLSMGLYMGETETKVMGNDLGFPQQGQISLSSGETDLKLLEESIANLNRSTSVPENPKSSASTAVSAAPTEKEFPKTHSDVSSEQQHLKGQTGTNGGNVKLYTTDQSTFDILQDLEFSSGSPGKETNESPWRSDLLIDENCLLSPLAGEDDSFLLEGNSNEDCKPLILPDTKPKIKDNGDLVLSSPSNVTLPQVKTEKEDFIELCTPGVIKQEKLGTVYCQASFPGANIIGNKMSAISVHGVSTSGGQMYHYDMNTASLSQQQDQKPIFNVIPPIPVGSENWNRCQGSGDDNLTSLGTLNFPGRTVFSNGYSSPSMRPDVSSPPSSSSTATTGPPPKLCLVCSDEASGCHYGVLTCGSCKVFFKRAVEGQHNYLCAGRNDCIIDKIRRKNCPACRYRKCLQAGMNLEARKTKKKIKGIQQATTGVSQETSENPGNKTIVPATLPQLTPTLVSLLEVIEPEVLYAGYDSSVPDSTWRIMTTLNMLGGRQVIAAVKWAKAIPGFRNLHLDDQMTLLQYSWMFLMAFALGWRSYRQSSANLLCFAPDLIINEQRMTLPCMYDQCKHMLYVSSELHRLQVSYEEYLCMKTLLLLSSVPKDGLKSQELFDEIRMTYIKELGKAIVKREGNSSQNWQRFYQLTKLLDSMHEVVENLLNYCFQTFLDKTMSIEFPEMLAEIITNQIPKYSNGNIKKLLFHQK
Summary of the method: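 Antagonism was scored as loss of dexamethasone-driven (5 nM final) reporter signal in HeLa cells bearing a glucocorticoid response element–beta-lactamase construct, after 18 h compound exposure at 37 C and 2 h FRET substrate loading.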

[20] = target: Glucocorticoid receptor (Homo sapiens) (UniProt P04150); assay: qHTS assay to identify small molecule agonists of the glucocorticoid receptor (GR) signaling pathway (AID 720691; active = well fitted activation curve with a large enough effect in the signal ratio in the repeat runs, not every such curve was filed as active; the % refers to the signal ratio)
Summary of the method: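 Steps: seed GR-bla HeLa cells, incubate 4 h at 37 C/5% CO2; pin-transfer DMSO-dissolved compounds; incubate 18 h at 37 C; add LiveBLAzer B/G FRET substrate; after 2 h at room temperature, measure fluorescence.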
% is set by controls: 0 for no effect and ±100 for the full control effect.

Cc1cc(-c2ccccc2)nnc1NCCN1CCOCC1
inactive: outcome [1] | outcome [2] | outcome [3] | Potency [4] | outcome [5] | Potency [6] | outcome [7] | outcome [8] | outcome [9] | outcome [10] | outcome [11] | outcome [12] | outcome [13] | outcome [14] | outcome [15] | outcome [16]

c1ccc2cnccc2c1
inactive: outcome [1] | outcome [2] | outcome [3] | Potency [4] | outcome [5] | Potency [6] | outcome [7] | outcome [8] | outcome [9] | outcome [10] | outcome [11] | outcome [17] | outcome [12] | outcome [13] | outcome [14] | outcome [15] | outcome [18] | outcome [16] | outcome [19]

CC(=O)C(C)O (configuration not stated)
inactive: outcome [1] | outcome [2] | outcome [3] | Potency [4] | outcome [5] | Potency [6] | outcome [7] | outcome [8] | outcome [9] | outcome [10] | outcome [11] | outcome [17] | outcome [12] | outcome [13] | outcome [14] | outcome [15] | outcome [18] | outcome [16]

Nc1nc(-c2ccccc2)c(Br)c(=O)[nH]1
inactive: outcome [1] | outcome [2] | outcome [3] | Potency [4] | outcome [5] | Potency [6] | outcome [7] | outcome [8] | outcome [9] | outcome [10] | outcome [11] | outcome [17] | outcome [12] | outcome [13] | outcome [14] | outcome [15] | outcome [18] | outcome [16] | Potency [20]

[O]=[Mo](=[O])=[O]
inactive: outcome [1] | outcome [2] | outcome [3] | Potency [4] | outcome [5] | Potency [6] | fluorescence, relative to Rose Bengal [7] -0.0279% [at 18.6 µM] | fluorescence, % of fluorescein control [8] 0.0234% [at 18.6 µM] | fluorescence, % of triamterene [9] 0.132% [at 18.6 µM] | fluorescence, % of fluorescent control [10] 0.419% [at 18.6 µM] | fluorescence, % of fluorescein [11] -0.0315% [at 18.6 µM] | fluorescence, % of fluorescent control [17] 0.0055% [at 18.6 µM] | activity change [12] 0.118% [at 18.6 µM] | fluorescence, % of fluorescent control [13] 0.0845% [at 18.6 µM] | fluorescence, % of Rose Bengal [14] 0.0301% [at 18.6 µM] | fluorescence, % of fluorescent control [15] 0.041% [at 18.6 µM] | fluorescence, % of fluorescein control [18] -0.0406% [at 18.6 µM] | fluorescence, % of fluorescent control [16] 0.0613% [at 18.6 µM] | outcome [19]

Cc1ccnc(N)c1
inactive: outcome [1] | outcome [2] | outcome [3] | Potency [4] | outcome [5] | Potency [6] | outcome [7] | outcome [8] | outcome [9] | outcome [10] | outcome [11] | outcome [17] | outcome [12] | outcome [13] | outcome [14] | outcome [15] | outcome [18] | outcome [16] | Potency [20]

CC1c2ccccc2CN1NC(=O)c1ccc(Cl)c(S(N)(=O)=O)c1 (configuration not stated)
inactive: outcome [1] | outcome [2] | outcome [3] | Potency [4] | outcome [5] | Potency [6] | outcome [7] | outcome [8] | outcome [9] | outcome [10] | outcome [11] | outcome [12] | outcome [14] | outcome [15] | outcome [16] | Potency [20] | outcome [19]

CC1=C(O)C(=O)C(C)O1 (configuration not stated)
inactive: outcome [1] | outcome [2] | outcome [3] | Potency [4] | outcome [5] | Potency [6] | outcome [7] | outcome [8] | outcome [9] | outcome [10] | outcome [11] | outcome [17] | outcome [12] | outcome [13] | outcome [14] | outcome [15] | outcome [16] | Potency [20] | outcome [19]

c1ccc(-c2nn[nH]n2)cc1
inactive: outcome [1] | outcome [2] | outcome [3] | Potency [4] | outcome [5] | Potency [6] | outcome [7] | outcome [8] | outcome [9] | outcome [10] | outcome [11] | outcome [17] | outcome [12] | outcome [13] | outcome [14] | outcome [16]

CNCCS(=O)(=O)O
inactive: outcome [1] | outcome [2] | outcome [3] | Potency [4] | outcome [5] | Potency [6] | outcome [7] | outcome [8] | outcome [9] | outcome [10] | outcome [11] | outcome [17] | outcome [12] | outcome [13] | outcome [14] | outcome [15] | outcome [18] | outcome [16] | outcome [19]

CCCSSCCC
inactive: outcome [1] | outcome [2] | outcome [3] | Potency [4] | outcome [5] | Potency [6] | outcome [7] | outcome [9] | outcome [10] | outcome [11] | outcome [17] | outcome [12] | outcome [13] | outcome [14] | outcome [15] | outcome [16] | outcome [19]

N[C@@H](CSCCCO)C(=O)O
inactive: outcome [1] | outcome [2] | outcome [3] | Potency [4] | outcome [5] | Potency [6] | outcome [7] | outcome [8] | outcome [9] | outcome [10] | outcome [11] | outcome [17] | outcome [13] | outcome [14] | outcome [15] | outcome [18] | outcome [16]

CC(CO)(CO)CO
inactive: outcome [1] | outcome [2] | outcome [3] | Potency [4] | outcome [5] | Potency [6] | outcome [7] | outcome [8] | outcome [9] | outcome [10] | outcome [11] | outcome [17] | outcome [13] | outcome [14] | outcome [15] | outcome [18] | outcome [16] | Potency [20] | outcome [19]

CCn1cc(C(=O)O)c(=O)c2cnc(N3CCCC3)nc21
inactive: outcome [1] | outcome [2] | outcome [3] | Potency [4] | outcome [5] | Potency [6] | fluorescence, relative to Rose Bengal [7] -0.176% [at 18.6 µM] | fluorescence, % of fluorescein control [8] -0.162% [at 18.6 µM] | fluorescence, % of triamterene [9] 0.0274% [at 18.6 µM] | fluorescence, % of fluorescent control [10] -0.164% [at 18.6 µM] | fluorescence, % of fluorescein [11] 0.0361% [at 18.6 µM] | activity change [12] -0.0351% [at 18.6 µM] | fluorescence, % of fluorescent control [13] -0.162% [at 18.6 µM] | fluorescence, % of Rose Bengal [14] 0.682% [at 18.6 µM] | fluorescence, % of fluorescent control [15] 0.141% [at 18.6 µM] | fluorescence, % of fluorescent control [16] 2.47% [at 18.6 µM] | Potency [20] | outcome [19]
